Results taken from PubChem BioAssay AID463173 (ICCB-Longwood Screening Facility, Harvard Medical School, 2010).
In all, about 52,000 compounds went through this assay and about 4,300 (8.3%) were called active. Only a selection was taken, and actives are over-represented in it overall. Values without a mark were called inactive. No stated cut-off is given here; in the data, active means survival mostly below about 52% (no sharp cut-off); inactive means mostly above about 56%.

tested on: DeltatarO mutant; experiment: growth inhibition of S. aureus wild type versus tarO mutant, primary screen, teichoic acid synthesis inhibitors, RN4220, OD600 (AID 463173); details: OD600, 18 h, active compounds read low, screened at 18.75 µg/mL (by protocol)

Structure (SMILES)	survival
CCOC(=O)c1cnc2c(ccc3ccccc32)c1Nc1ccccc1OCC	126%
Cc1ccccc1-c1nnc(SCC(=O)N(C)c2ccccc2)o1	79%
CCC(Sc1nc2ncccc2o1)C(=O)Nc1ccc(OC)c(OC)c1 (stereo not drawn)	79%
CC(=O)c1cccc(NC(=O)c2cc(-c3ccc4c(c3)OCCO4)on2)c1	45% (active)
COc1ccccc1OCC(=O)N(Cc1ccco1)Cc1ccccc1F	64%
CC1=C(C(=O)Nc2ccc(Cl)cc2)C(c2ccccc2C)n2ncc(C(=O)Nc3ccc(C)cc3)c2N1 (stereo not drawn)	54%
O=C(NCc1ccccc1)C(=O)NCC(c1cccs1)S(=O)(=O)c1ccccc1 (stereo not drawn)	52% (active)
O=C(Nc1ccccc1-c1nc2ccccc2s1)c1cc(Cl)cc(Cl)c1	84%
CCOc1ccc(N2CC(NC(=O)Cc3ccccc3)CC2=O)cc1 (stereo not drawn)	135%
CCn1cc(C(=O)NCCc2ccc(Cl)cc2)c(=O)c2cc(S(=O)(=O)N(C)C3CCCCC3)ccc21	84%
CC1CCN(C(=O)c2ccc3nc(N4C(=O)CCC4=O)sc3c2)CC1	95%
COc1cc(-c2noc(-c3ccc(NCc4ccco4)c([N+](=O)[O-])c3)n2)cc(OC)c1OC	49% (active)
Cc1ccc(NC(=O)c2c(C)oc3ccc(O)c(CN(C)Cc4ccccc4)c23)c(C)c1	73%
O=C(CN1C(=O)CC(c2ccco2)Sc2ccccc21)Nc1cccc(C(F)(F)F)c1 (stereo not drawn)	103%
COc1cc(C(=O)n2nc(C)c(Sc3ccc(Cl)cc3)c2C)cc(OC)c1OC	57%
N#Cc1ccccc1NC(=O)C(=O)NCC(c1ccc2c(c1)OCO2)N1CCOCC1 (stereo not drawn)	71%
Cc1cccc(-n2nnc(-c3nc(-c4cccs4)no3)c2N)c1C	60%
CCN(CC)C(=O)C1CCN(C(=O)c2cnn(-c3ccccc3)c2-n2cccc2)CC1	83%
COC(=O)c1ccccc1NC(=O)c1nc(S(=O)(=O)Cc2cccc(C)c2)ncc1Cl	39% (active)
COc1ccccc1/C=C(\C#N)C(=O)NCC1CCCO1 (stereo not drawn)	129%

Structure (SMILES)	survival
O=C(NCC(c1ccco1)S(=O)(=O)c1cccs1)c1ccccc1 (stereo not drawn)	63%
CC(=O)N1CCN(CCN2C(=O)C3C4c5ccccc5C(c5ccccc54)C3C2=O)CC1 (stereo not drawn)	94%
CCCCN(CCCC)CC(O)Cn1cc(/C=C/C(=O)c2ccccc2)c2ccccc21 (stereo not drawn)	5% (active)
COc1ccc(CNC(=O)c2cc3ccccn3n2)c(OC)c1	71%
Cn1ncc(C(=O)N2CCN(c3ccccc3F)CC2)c1C1CCN(C(=O)OC(C)(C)C)CC1	71%
CCc1ccc(S(=O)(=O)N2CCN(c3ccc(Cl)c(Cl)c3)CC2)cc1	118%
Cc1ccc(C)c(NC(=O)CSc2nnc(C)n3c2cc2occc23)c1	66%
COc1ccc(CNC(=O)C(OC(=O)c2ccc(Cl)nc2)c2ccccn2)cc1 (stereo not drawn)	104%
CC1CCN(S(=O)(=O)c2ccc3c(ccn3CC(=O)NCc3ccccc3F)c2)CC1	54%
Cc1cc(Nc2ccccc2C)n2nc(Cc3ccc(Cl)cc3)nc2n1	64%
Cc1cccc(OCC(=O)Nc2nnc(S(=O)(=O)N3CCCCCC3)s2)c1	48% (active)
Cc1ccc(S(=O)(=O)N2CCCc3cc(NC(=O)c4cccc(Cl)c4)ccc32)cc1	87%
COc1ccc(N2CCN(CCCNC(=O)c3cc(Nc4ccc(OC)cc4OC)nc4ccccc34)CC2)cc1	87%
CCC1CCCCN1CCCNC(=O)c1cc2c(Cl)nc3ccccc3c2s1 (stereo not drawn)	101%
COc1ccc(NC(=O)CN2C(=O)CCn3nc(-c4cccn4C)cc32)cc1Cl	83%
COc1ccccc1Cn1cc(C(=O)c2ccc(Cl)cc2)c(=O)c2ccccc21	83%
COc1ccc(CNC(=O)c2cnc3sc(N4CCCC4)nn3c2=O)c(OC)c1	70%
Cc1cc(C)cc(OCc2cc(=O)n3cc(C)sc3n2)c1	81%
Cc1ccc(OCCn2cc(C(=O)C3CCCCC3)c3ccccc32)cc1	3% (active)
COc1ccc(N2CCN(c3ncnc4c3nc3n4CCCCC3)CC2)cc1	100%

Structure (SMILES)	survival
Cn1c(SCc2ccc(F)cc2)nc2ccc(C(=O)NCc3ccc(Cl)cc3)cc21	50%
Cc1ccc2cccc(NC(=O)c3ccc(-c4cccc(Cl)c4Cl)o3)c2n1	55%
CCN1CCN(c2cc(C)c3cc(NC(=O)c4ccc(OC)c(OC)c4)ccc3n2)CC1	44% (active)
Cc1nn(C)c2c1c(-c1ccccc1)cc(=O)n2C(C)C(=O)NCCc1ccc(Cl)cc1 (stereo not drawn)	99%
COc1ccc(CNC(=O)CCc2cn(C)c3ccccc23)cc1	57%
Cc1nc2nc(SCC(=O)NCCc3ccc(Cl)cc3)nn2c(C)c1Cc1ccccc1	46% (active)
CC1CCN(S(=O)(=O)c2ccc(NC(=O)Nc3ccccc3)cc2)CC1	9% (active)
Cc1cccc(N2C(=O)C(CC(=O)Nc3ccc(F)cc3)N(C3CCCC3)C2=O)c1 (stereo not drawn)	130%
O=C(Nc1ccc(N2CCOCC2)cc1)c1ncn[nH]1	86%
COc1ccc(NC(=O)CSCc2cc(=O)c3cc(C)ccc3[nH]2)cc1	68%
Cc1cccc(NC(=O)CCn2nc(C)c3c(C)n(-c4ccccc4)nc3c2=O)c1C	57%
CCOc1ccc(NC(=O)Cn2c(=O)n(Cc3nc(-c4ccccc4)no3)c(=O)c3cc4c(cc32)OCO4)cc1	89%
O=C(NCCCN1CCCCC1)c1ccc2c(c1)sc1nc(-c3ccc(F)cc3)cn12	53% (active)
S=C(NCCCN1CCOCC1)N1CCN(c2ccccc2)CC1	84%
O=C(NC(=S)NCc1ccccc1)c1ccco1	71%
Cc1cccc(S(=O)Cc2ccc(C(=O)NC3CCCCCC3)o2)c1 (stereo not drawn)	81%
CC1CCc2c(sc(NC(=O)COc3ccccc3C(C)(C)C)c2C#N)C1 (stereo not drawn)	67%
COc1ccccc1NC(=O)N(Cc1nnc2n1CCCCC2)c1ccc(F)cc1	91%
